Laboratory results published in PubChem BioAssay (EPA / NIEHS).
Inconclusive results are not listed. Activity calls are given as the source filed them. How the source made its calls: active means hit-call score of the fitted dose curve at least 0.9, where 1 is the maximum; inconclusive means response in the unintended direction; inactive means score below 0.9. Peptide text beside a SMILES is read from it.

target: Sodium channel protein type 1 subunit alpha (Rattus norvegicus) (UniProt P04774); assay: NVS_IC_rNaCh_site2: NovaScreen (NVS) Ion Channel Assay for rat Sodium Channel, Site 2 (NaCh) (AID 2283322);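 further: hit means loss of radioligand binding signal relative to DMSO so AC50 marks displacement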
Procedure, shortened: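 Initial duplicate single-point testing at 25 uM, followed by concentration-response runs for actives. Binding of radioligand to rat forebrain membranes quantified after 1 h via filter-based radiodetection.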

With `CCC(C)C(=O)OC` (stereo unspecified) as the compound, how does the outcome read?
Its outcome is “inactive”.

Which outcome does the source give for `Nc1nc(N)nc(-c2ccccc2)n1` here?
The outcome was “inactive”.

`C=Cc1cccc(C)c1` was tested. Which outcome did it give?
Its outcome is “inactive”.

Which AC50 does the source give for `CC(C)[N+](C)(CCOC(=O)C1c2ccccc2Oc2ccccc21)C(C)C` here?
Its AC50 is 10.1 µM (active).

target: rat Gamma-Aminobutyric Acid Type A Receptor, Non-Selective (GABAR-NonSelective), Gabra1 (gene 29705) (UniProt P62813); assay: NVS_LGIC_rGABAR_NonSelective: NovaScreen (NVS) Ligand-Gated Ion Channel Assay for rat Gamma-Aminobutyric Acid Type A Receptor, Non-Selective (GABAR-NonSelective) (AID 2283326)
Procedure, shortened: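 Compounds were first screened in duplicate at 25 uM, with actives run as singleton concentration series (max 50 uM). Binding of a radioligand to rat whole-brain GABA-A preparation was measured by filtration and scintillation counting after 1 h, DMSO baseline.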

Sequence of rat Gamma-Aminobutyric Acid Type A Receptor, Non-Selective (GABAR-NonSelective), Gabra1 (gene 29705) (P62813 whole entry, looked up): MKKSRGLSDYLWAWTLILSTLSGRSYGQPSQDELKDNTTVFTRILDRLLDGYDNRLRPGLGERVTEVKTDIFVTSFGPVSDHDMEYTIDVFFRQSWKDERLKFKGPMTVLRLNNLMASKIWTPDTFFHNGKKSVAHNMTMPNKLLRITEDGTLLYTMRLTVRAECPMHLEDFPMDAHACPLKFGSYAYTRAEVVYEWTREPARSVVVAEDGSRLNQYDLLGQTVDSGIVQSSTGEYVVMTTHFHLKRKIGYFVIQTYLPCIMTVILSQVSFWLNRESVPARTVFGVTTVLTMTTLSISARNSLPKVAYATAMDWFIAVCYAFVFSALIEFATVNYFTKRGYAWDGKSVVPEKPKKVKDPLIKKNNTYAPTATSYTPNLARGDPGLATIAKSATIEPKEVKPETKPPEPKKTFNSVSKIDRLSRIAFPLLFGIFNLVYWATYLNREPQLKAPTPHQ

`Cc1ccc([N+](=O)[O-])cc1N` was tested. Which AC50 did it give?
Its AC50 is 13.8 µM (active).

For `Nc1ccc(C(=O)O)cc1`, which AC50 is on record?
The AC50 was 2.62 µM (active).

`C1CNCCN1` was tested. Which AC50 did it give?
Its AC50 is 3.59 µM (active).

target: rat Thyrotropin Releasing Hormone Receptor (TRH), Trhr (gene 25570) (UniProt Q01717); assay: NVS_GPCR_rTRH: NovaScreen (NVS) G Protein-Coupled Receptor Assay for rat Thyrotropin Releasing Hormone Receptor (TRH) (AID 2283329);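 further: hit means lower bound tracer signal versus DMSO baseline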
Procedure, shortened: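 Cell-free radioligand binding on rat forebrain membranes; bound tracer measured by filter-based scintillation counting 4 hours after dosing. Loss of signal versus DMSO baseline indicates displacement; primary screen at 25 uM in duplicate, actives then run in concentration series.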

Sequence of rat Thyrotropin Releasing Hormone Receptor (TRH), Trhr (gene 25570) (Q01717 whole entry, looked up): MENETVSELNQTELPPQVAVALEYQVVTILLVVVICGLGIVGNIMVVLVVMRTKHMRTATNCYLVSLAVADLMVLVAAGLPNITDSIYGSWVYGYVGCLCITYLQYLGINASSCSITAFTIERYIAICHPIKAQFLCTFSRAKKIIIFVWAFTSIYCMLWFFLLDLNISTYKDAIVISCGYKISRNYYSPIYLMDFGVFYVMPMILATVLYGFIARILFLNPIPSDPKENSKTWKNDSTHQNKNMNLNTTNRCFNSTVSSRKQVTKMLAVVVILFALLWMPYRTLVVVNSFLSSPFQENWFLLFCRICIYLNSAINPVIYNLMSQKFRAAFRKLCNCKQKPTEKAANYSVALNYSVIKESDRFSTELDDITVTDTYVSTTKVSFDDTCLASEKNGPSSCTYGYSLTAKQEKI

Which outcome does the source give for `COC(=O)[C@H](Cc1ccccc1)NC(=O)[C@@H](N)CC(=O)O` (H-Asp-Phe-OMe) here?
The outcome was “inactive”.

With `CC(C)(C)NC(=O)[C@H]1CC[C@H]2[C@@H]3CC[C@H]4NC(=O)C=C[C@]4(C)[C@H]3CC[C@]12C` as the compound, how does the outcome read?
The outcome was “inactive”.

With `Oc1ccc(-c2ccccc2)c(Cl)c1` as the compound, how does the outcome read?
The outcome was “inactive”.

How did the outcome turn out when `CC1=NN(c2ccc(S(=O)(=O)O)cc2)C(=O)C1N=Nc1ccccc1` (stereo unspecified) was run?
The outcome was “inactive”.

`CC(=O)OC1CCCCC1C(C)(C)C` (stereo unspecified) was tested. Which outcome did it give?
Its outcome is “inactive”.

`CC(CCC(=O)O)(c1ccc(O)cc1)c1ccc(O)cc1` was tested. Which outcome did it give?
The outcome was “inactive”.

For `O=C(OCc1ccccc1)c1ccc(O)cc1`, which outcome is on record?
Its outcome is “inactive”.

Which outcome does the source give for `CCCCNS(=O)(=O)c1ccccc1` here?
Its outcome is “inactive”.

Which outcome does the source give for `C/C=C/C=C/CCCCCCCO` here?
The outcome was “inactive”.

With `CN(C)Cc1cc(CN(C)C)c(O)c(CN(C)C)c1` as the compound, how does the outcome read?
Its outcome is “inactive”.

Which outcome does the source give for `CCCCC(=O)O` here?
Its outcome is “inactive”.

How did the outcome turn out when `CCCCC(C=O)CC` (stereo unspecified) was run?
The outcome was “inactive”.

With `C=C1C[C@H]2[C@@H]3C=C(C)C4=CC(=O)CC[C@]4(C)[C@H]3CC[C@]2(C)[C@@]1(OC(C)=O)C(C)=O` as the compound, how does the outcome read?
Its outcome is “inactive”.

How did the outcome turn out when `CC(=O)OC(C)c1ccccc1` (stereo unspecified) was run?
The outcome was “inactive”.

For `CCCCNC(=S)NCCCC`, which outcome is on record?
The outcome was “inactive”.

With `CCCCCCC=O` as the compound, how does the outcome read?
The outcome was “inactive”.

`CCN1CN(CC)CN(CC)C1` was tested. Which outcome did it give?
Its outcome is “inactive”.

`CCCCC(CC)COS(=O)(=O)O` (stereo unspecified) was tested. Which outcome did it give?
The outcome was “inactive”.

How did the outcome turn out when `CC1=CCC2CC1C2(C)C` (stereo unspecified) was run?
The outcome was “inactive”.

For `CCOC(=O)c1ccc(C)cc1`, which outcome is on record?
Its outcome is “inactive”.

How did the outcome turn out when `CCCCCCCCCC[N+](C)(CCCCCCCCCC)CCC[Si](OC)(OC)OC` was run?
The outcome was “inactive”.

`CCOC(=O)c1ccccc1C` was tested. Which outcome did it give?
Its outcome is “inactive”.

For `CCCCCCO`, which outcome is on record?
Its outcome is “inactive”.

target: human Peripheral-type Benzodiazepine Receptor (PBR), TSPO (gene 706) (UniProt P30536); assay: NVS_MP_hPBR: NovaScreen (NVS) Membrane Protein Assay for human Peripheral-type Benzodiazepine Receptor (PBR) (AID 2283331);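 further: hits reduce radioligand binding relative to DMSO baseline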
Procedure, shortened: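 Cell-free binding to human colonic membrane preparations measured by filter-based scintillation counting after 1 h. Compounds first run at 25 uM in duplicate, then concentration series for actives; signal loss against DMSO baseline.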

Sequence of human Peripheral-type Benzodiazepine Receptor (PBR), TSPO (gene 706) (P30536 whole entry, looked up): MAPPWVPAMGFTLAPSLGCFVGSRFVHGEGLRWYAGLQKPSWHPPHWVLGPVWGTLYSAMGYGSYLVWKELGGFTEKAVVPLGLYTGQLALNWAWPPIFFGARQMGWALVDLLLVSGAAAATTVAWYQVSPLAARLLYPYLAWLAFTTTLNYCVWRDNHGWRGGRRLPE

`COc1ccc(C(=O)/C(Br)=C\C(=O)O)cc1` was tested. Which AC50 did it give?
Its AC50 is 9.63 µM (active).

For `COC(OC)(C(=O)c1ccccc1)c1ccccc1`, which AC50 is on record?
The AC50 was 21.9 µM (active).

For `O=C(O)c1cc(O)c2ccccc2c1O`, which AC50 is on record?
The AC50 was 18 µM (active).

For `O=C(OCc1ccccc1)c1ccc(O)cc1`, which AC50 is on record?
Its AC50 is 6.36 µM (active).

With `CC(Cl)COP(=O)(OCC(C)Cl)OCC(C)Cl` (stereo unspecified) as the compound, how does the AC50 read?
Its AC50 is 25 µM (active).

With `CC/C=C\C/C=C\C/C=C\CCCCCCCC(=O)OC` as the compound, how does the AC50 read?
Its AC50 is 7.69 µM (active).

For `CCOC(=O)C1=NN(c2ccc(Cl)cc2Cl)C(C)(C(=O)OCC)C1` (stereo unspecified), which AC50 is on record?
The AC50 was 10.9 µM (active).

Which AC50 does the source give for `C/C=C/C=C/CCCCCCCO` here?
The AC50 was 12.2 µM (active).

For `C=C1C[C@H]2[C@@H]3C=C(C)C4=CC(=O)CC[C@]4(C)[C@H]3CC[C@]2(C)[C@@]1(OC(C)=O)C(C)=O`, which AC50 is on record?
Its AC50 is 0.732 µM (active).

How did the outcome turn out when `CCCCNC(=S)NCCCC` was run?
Its outcome is “inactive”.

How did the AC50 turn out when `CCCCC/C=C\C/C=C\CCCCCCCC(=O)O` was run?
The AC50 was 5.35 µM (active).

Which AC50 does the source give for `O=C(Oc1ccccc1)c1ccccc1C(=O)Oc1ccccc1` here?
Its AC50 is 1.78 µM (active).

target: rat Peripheral-type Benzodiazepine Receptor (PBR), Tspo (gene 24230) (UniProt P16257); assay: NVS_MP_rPBR: NovaScreen (NVS) Membrane Protein Assay for rat Peripheral-type Benzodiazepine Receptor (PBR) (AID 2283335)
Procedure, shortened: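 Competitive displacement of specific radioligand from rat kidney membrane PBR, read by filtration and scintillation after 1 h. Compounds first tested at 25 uM in duplicate, then in concentration series; signal loss relative to DMSO.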

Sequence of rat Peripheral-type Benzodiazepine Receptor (PBR), Tspo (gene 24230) (P16257 whole entry, looked up): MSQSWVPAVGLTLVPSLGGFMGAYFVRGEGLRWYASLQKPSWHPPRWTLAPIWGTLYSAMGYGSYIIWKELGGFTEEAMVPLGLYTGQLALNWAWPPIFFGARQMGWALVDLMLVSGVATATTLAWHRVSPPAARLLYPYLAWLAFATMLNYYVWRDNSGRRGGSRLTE

How did the AC50 turn out when `COC(OC)(C(=O)c1ccccc1)c1ccccc1` was run?
The AC50 was 25 µM (active).

`O=C(O)c1cc(O)c2ccccc2c1O` was tested. Which AC50 did it give?
The AC50 was 13.6 µM (active).

How did the AC50 turn out when `O=C(OCc1ccccc1)c1ccc(O)cc1` was run?
Its AC50 is 3.77 µM (active).

How did the AC50 turn out when `CC(Cl)COP(=O)(OCC(C)Cl)OCC(C)Cl` (stereo unspecified) was run?
The AC50 was 13.4 µM (active).

`CCCCNS(=O)(=O)c1ccccc1` was tested. Which AC50 did it give?
The AC50 was 25 µM (active).

How did the AC50 turn out when `CC/C=C\C/C=C\C/C=C\CCCCCCCC(=O)OC` was run?
The AC50 was 13.3 µM (active).

Which AC50 does the source give for `CCOC(=O)C1=NN(c2ccc(Cl)cc2Cl)C(C)(C(=O)OCC)C1` (stereo unspecified) here?
Its AC50 is 9.42 µM (active).

With `CCCCNC(=S)NCCCC` as the compound, how does the AC50 read?
Its AC50 is 5.23 µM (active).

`CCCCC/C=C\C/C=C\CCCCCCCC(=O)O` was tested. Which AC50 did it give?
The AC50 was 5.8 µM (active).

With `O=C(Oc1ccccc1)c1ccccc1C(=O)Oc1ccccc1` as the compound, how does the AC50 read?
The AC50 was 30.9 µM (active).

target: bovine Estrogen Receptor (ER), ESR1 (gene 407238) (UniProt P49884); assay: NVS_NR_bER: NovaScreen (NVS) Nuclear Receptor Binding Assay for bovine Estrogen Receptor (ER) (AID 2283345);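 further: actives lower the bound radioligand count which means they displace the ER ligand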
Procedure, shortened: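 Cell-free radioligand binding with receptor from bovine uterine membranes, read by scintillation counting 18 h after dosing. Loss of specific binding was scored against DMSO; primary screen at 25 uM in duplicate, actives then run as concentration series.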

Sequence of bovine Estrogen Receptor (ER), ESR1 (gene 407238) (P49884 whole entry, looked up): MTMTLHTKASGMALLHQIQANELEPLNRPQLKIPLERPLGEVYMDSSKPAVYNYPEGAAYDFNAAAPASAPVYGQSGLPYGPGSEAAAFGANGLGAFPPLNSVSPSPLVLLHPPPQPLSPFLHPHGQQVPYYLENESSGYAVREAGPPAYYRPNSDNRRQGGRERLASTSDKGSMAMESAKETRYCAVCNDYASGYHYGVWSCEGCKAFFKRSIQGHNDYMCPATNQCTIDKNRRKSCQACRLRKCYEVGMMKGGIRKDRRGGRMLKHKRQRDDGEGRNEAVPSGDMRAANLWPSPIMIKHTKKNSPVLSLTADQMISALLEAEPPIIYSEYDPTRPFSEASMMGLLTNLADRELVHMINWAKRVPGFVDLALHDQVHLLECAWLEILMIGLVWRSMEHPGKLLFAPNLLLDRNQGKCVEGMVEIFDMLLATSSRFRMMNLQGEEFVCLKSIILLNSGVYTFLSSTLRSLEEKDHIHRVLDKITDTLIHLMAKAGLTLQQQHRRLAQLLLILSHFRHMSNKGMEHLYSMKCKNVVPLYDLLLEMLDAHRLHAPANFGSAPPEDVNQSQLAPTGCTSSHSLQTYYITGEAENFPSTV

`CC(C)(C)NC(=O)[C@H]1CC[C@H]2[C@@H]3CC[C@H]4NC(=O)C=C[C@]4(C)[C@H]3CC[C@]12C` was tested. Which outcome did it give?
Its outcome is “inactive”.

For `Oc1ccc(-c2ccccc2)c(Cl)c1`, which outcome is on record?
The outcome was “inactive”.

`COC(OC)(C(=O)c1ccccc1)c1ccccc1` was tested. Which outcome did it give?
Its outcome is “inactive”.

With `O=C(O)c1cc(O)c2ccccc2c1O` as the compound, how does the outcome read?
The outcome was “inactive”.

For `CC(CCC(=O)O)(c1ccc(O)cc1)c1ccc(O)cc1`, which AC50 is on record?
The AC50 was 12.2 µM (active).

Which outcome does the source give for `Nc1nc(N)nc(-c2ccccc2)n1` here?
The outcome was “inactive”.

`O=C(OCc1ccccc1)c1ccc(O)cc1` was tested. Which AC50 did it give?
The AC50 was 1.18 µM (active).

With `C=C1C[C@H]2[C@@H]3C=C(C)C4=CC(=O)CC[C@]4(C)[C@H]3CC[C@]2(C)[C@@]1(OC(C)=O)C(C)=O` as the compound, how does the outcome read?
The outcome was “inactive”.

`CCCCC/C=C\C/C=C\CCCCCCCC(=O)O` was tested. Which outcome did it give?
Its outcome is “inactive”.

How did the outcome turn out when `CCCCCCCCCC[N+](C)(CCCCCCCCCC)CCC[Si](OC)(OC)OC` was run?
Its outcome is “inactive”.

target: chimpanzee Androgen Receptor (AR), AR (gene 747460) (UniProt O97775); assay: NVS_NR_cAR: NovaScreen (NVS) Nuclear Receptor Binding Assay for chimpanzee Androgen Receptor (AR) (AID 2283346);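 further: radioligand displacement from AR measured by scintillation counting in a cell-free assay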
Procedure, shortened: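 Cell-free competition binding with insect-cell (Sf9/Sf21) extracted chimpanzee AR; scintillation signal from lysate at 72 h. Screened in duplicate at 25 uM, then concentration-response for actives; fitting relative to DMSO.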

Sequence of chimpanzee Androgen Receptor (AR), AR (gene 747460) (O97775 whole entry, looked up): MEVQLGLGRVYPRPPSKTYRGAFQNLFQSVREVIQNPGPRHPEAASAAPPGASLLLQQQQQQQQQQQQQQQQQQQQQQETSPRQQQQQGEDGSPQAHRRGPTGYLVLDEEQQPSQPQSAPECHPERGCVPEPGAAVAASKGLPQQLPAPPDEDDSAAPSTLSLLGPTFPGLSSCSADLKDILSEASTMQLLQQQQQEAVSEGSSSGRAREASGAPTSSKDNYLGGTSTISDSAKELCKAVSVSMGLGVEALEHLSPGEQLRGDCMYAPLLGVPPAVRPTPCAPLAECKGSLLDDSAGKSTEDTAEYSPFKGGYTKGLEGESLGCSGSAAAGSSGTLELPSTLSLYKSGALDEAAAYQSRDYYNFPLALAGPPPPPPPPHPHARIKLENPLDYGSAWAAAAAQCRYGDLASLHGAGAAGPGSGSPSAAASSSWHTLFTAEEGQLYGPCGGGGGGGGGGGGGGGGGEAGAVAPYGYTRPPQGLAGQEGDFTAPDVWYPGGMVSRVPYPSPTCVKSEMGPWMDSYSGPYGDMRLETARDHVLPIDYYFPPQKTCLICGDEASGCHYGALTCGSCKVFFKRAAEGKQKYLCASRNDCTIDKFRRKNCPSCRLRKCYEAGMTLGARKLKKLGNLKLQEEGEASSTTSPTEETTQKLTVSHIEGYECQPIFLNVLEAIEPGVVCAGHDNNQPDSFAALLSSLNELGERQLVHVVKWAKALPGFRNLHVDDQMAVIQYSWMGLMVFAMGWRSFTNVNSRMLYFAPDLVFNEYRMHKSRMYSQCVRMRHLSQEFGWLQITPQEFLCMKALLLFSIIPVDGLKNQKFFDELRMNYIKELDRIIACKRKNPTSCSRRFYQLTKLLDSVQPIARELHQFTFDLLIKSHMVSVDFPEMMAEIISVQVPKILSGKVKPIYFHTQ

How did the outcome turn out when `CC(C)(C)NC(=O)[C@H]1CC[C@H]2[C@@H]3CC[C@H]4NC(=O)C=C[C@]4(C)[C@H]3CC[C@]12C` was run?
Its outcome is “inactive”.

For `Oc1ccc(-c2ccccc2)c(Cl)c1`, which AC50 is on record?
Its AC50 is 14.1 µM (active).

`O=C(O)c1cc(O)c2ccccc2c1O` was tested. Which AC50 did it give?
The AC50 was 35 µM (active).

Which AC50 does the source give for `O=C(OCc1ccccc1)c1ccc(O)cc1` here?
Its AC50 is 25 µM (active).

How did the AC50 turn out when `Cc1ccc([N+](=O)[O-])cc1N` was run?
Its AC50 is 20.8 µM (active).

`C=C1C[C@H]2[C@@H]3C=C(C)C4=CC(=O)CC[C@]4(C)[C@H]3CC[C@]2(C)[C@@]1(OC(C)=O)C(C)=O` was tested. Which AC50 did it give?
The AC50 was 0.33 µM (active).

For `CC(=O)OC(C)c1ccccc1` (stereo unspecified), which outcome is on record?
The outcome was “inactive”.

`CCCCC/C=C\C/C=C\CCCCCCCC(=O)O` was tested. Which AC50 did it give?
Its AC50 is 25 µM (active).

`CCN1CN(CC)CN(CC)C1` was tested. Which outcome did it give?
Its outcome is “inactive”.
